From ChEMBL document CHEMBL3988442, “University of Dundee, Small-Polar-MMV Screening Library” (2021) come the findings set out here.

Set-up in all cases: scale not given: direction of the effect not stated beside the values
Experiment [1] concerns the target Protein translocase subunit SecA (Escherichia coli (strain K12)) (UniProt P10408). As to the kind of experiment: Assay to Identify E. coli SecA ATPase Inhibitors. As to conditions: 30 µM. The experiment is classed as functional.
Experiment [2] has as its target T1, Ubiquitin-activating enzyme e1, putative (Leishmania donovani (strain BPK282A1)) (UniProt E9BSI1).
T1 sequence (whole entry): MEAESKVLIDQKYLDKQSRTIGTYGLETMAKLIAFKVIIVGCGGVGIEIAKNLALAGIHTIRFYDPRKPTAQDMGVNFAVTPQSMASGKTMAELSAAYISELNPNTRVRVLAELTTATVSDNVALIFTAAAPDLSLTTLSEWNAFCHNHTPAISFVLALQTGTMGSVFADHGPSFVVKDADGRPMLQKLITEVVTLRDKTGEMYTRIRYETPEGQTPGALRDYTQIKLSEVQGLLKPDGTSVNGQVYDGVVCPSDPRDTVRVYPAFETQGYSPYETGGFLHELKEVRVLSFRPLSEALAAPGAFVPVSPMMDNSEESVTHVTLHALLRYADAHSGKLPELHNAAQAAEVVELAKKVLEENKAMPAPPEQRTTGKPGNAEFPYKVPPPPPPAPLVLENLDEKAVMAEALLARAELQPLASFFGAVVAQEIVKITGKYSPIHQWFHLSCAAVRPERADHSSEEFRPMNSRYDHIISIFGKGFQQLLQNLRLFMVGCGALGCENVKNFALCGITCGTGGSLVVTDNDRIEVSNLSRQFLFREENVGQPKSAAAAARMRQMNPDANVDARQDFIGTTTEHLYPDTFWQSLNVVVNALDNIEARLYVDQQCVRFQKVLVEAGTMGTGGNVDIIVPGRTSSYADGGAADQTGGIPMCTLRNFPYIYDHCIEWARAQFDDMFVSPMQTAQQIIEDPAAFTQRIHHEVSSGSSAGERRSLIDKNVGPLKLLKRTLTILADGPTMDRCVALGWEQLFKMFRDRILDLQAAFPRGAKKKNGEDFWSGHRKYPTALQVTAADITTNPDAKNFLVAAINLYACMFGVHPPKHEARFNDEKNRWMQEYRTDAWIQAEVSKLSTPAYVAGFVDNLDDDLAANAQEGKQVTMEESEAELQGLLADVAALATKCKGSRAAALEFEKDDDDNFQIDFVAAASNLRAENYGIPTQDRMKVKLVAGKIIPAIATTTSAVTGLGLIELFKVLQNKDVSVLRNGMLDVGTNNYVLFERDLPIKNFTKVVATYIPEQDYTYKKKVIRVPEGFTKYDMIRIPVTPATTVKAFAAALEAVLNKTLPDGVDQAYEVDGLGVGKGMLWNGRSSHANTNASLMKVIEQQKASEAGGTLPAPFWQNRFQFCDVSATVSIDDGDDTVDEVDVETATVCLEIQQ
As to the kind of experiment: Leishmania donovani Ubiquitin Activating Enzyme (LdE1). As to conditions: 30 µM. The experiment is classed as functional.

The target in experiment [3] is AMP-activated protein kinase, AMPK (Homo sapiens) (UniProt P54646+O43741+P54619+Q9UGJ0+Q9Y478+Q13131+Q9UGI9). As to the kind of experiment: AMP-dependent Kinase enzyme assay. An in vitro enzyme assay that detects ADP turnover that is directly proportional to AMPK activity. This uses naive AMPK that is activated during the assay with MK-8722. The experiment is classed as functional. As to conditions: 30 µM.

Experiment [4] deals with Sialic acid-binding Ig-like lectin 9 (Homo sapiens) (UniProt Q9Y336). As to the kind of experiment: Hs-Siglec9 ALPHAscreen SOP 20170721. As to conditions: 10 µM. (Alpha assays give light when donor and acceptor beads are brought close together.)
In a further experiment the test system is Trypanosoma cruzi. Briefly: Trypanosoma cruzi phosphomannomutase and mannose-1-phosphate guanylyltransferase assay. The conditions noted are these: 10 µM. It counts as functional.
For experiment [5], the target named is T2, Arginase-2, mitochondrial (Homo sapiens) (UniProt P78540).
T2 sequence (whole entry): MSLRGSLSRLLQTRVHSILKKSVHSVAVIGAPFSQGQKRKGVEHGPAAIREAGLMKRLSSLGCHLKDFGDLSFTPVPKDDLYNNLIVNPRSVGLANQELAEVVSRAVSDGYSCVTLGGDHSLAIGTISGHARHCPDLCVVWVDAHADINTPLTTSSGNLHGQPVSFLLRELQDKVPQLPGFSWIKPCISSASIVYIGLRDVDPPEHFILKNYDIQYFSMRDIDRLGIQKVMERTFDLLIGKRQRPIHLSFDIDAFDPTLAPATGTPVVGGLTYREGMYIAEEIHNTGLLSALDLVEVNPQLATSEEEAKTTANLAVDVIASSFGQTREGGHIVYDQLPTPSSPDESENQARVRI
Briefly: in vitro enzyme assay to detect the production of urea directly proportional to the activity of Arginase II. Further: in the data most compounds retested in dose-response had high values. It counts as functional. The conditions noted are these: 33.3 µM.

Experiment [6] concerns the target T3, Proteasome subunit beta (Trypanosoma cruzi) (UniProt O96673).
T3 sequence (whole entry): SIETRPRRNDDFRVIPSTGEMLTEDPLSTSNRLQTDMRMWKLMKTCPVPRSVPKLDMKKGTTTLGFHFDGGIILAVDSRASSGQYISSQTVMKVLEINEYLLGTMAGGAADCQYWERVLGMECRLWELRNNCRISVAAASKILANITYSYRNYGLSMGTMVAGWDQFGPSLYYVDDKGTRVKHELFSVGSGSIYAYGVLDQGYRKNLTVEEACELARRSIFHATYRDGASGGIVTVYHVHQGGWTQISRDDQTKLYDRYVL
Briefly: Trypanosoma cruzi proteasome chymotrypsin-like activity (TcProtChymo) assay. Further: in the data most compounds retested in dose-response had high values. It counts as functional. As to conditions: 9.37 µM.

The species named for another experiment is Homo sapiens. As to the kind of experiment: To identify inhibition of the IFN signalling (Jak-Stat) pathway via expression of an eGFP reporter gene under the control of an IFN-stimulated response element (ISRE) containing MxA promoter. The experiment is classed as functional. As to conditions: 30 µM. For orientation: In a reporter assay the amount or activity of a reporter protein is the signal.

Experiment [7] has as its target T4, Tyrosyl-tRNA synthetase, putative (Trypanosoma cruzi (strain CL Brener)) (UniProt Q4DSP6).
T4 sequence (whole entry): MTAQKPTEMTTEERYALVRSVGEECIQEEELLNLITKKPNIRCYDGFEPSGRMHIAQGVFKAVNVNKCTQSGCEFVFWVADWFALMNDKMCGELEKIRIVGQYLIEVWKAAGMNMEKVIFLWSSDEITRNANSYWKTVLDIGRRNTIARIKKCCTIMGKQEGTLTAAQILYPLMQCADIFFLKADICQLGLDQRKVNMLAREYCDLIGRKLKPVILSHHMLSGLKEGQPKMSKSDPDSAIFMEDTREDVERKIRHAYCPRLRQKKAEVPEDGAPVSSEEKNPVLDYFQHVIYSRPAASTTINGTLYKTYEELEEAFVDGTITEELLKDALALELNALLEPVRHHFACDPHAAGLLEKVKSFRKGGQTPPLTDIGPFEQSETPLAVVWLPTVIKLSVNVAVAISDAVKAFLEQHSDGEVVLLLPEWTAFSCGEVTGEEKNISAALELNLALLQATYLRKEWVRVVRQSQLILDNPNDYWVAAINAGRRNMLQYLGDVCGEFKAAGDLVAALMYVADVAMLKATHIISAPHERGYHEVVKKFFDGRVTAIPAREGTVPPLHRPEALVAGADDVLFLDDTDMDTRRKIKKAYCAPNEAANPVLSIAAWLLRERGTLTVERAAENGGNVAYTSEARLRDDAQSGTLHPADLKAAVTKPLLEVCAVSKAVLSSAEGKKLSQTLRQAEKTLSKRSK
Briefly: Trypanosoma cruzi tyrosyl tRNA synthetase (TcYRS) _High Tyrosine SOP. Further: in the data most compounds retested in dose-response had high values. The conditions noted are these: 30 µM. The experiment is classed as functional.

The target of experiment [8] is T4, Tyrosyl-tRNA synthetase, putative (Trypanosoma cruzi (strain CL Brener)). Briefly: Trypanosoma cruzi tyrosyl tRNA synthetase (TcYRS) SOP. The experiment is classed as functional. As to conditions: 30 µM.
Experiment [9] has as its target Chromo domain-containing protein 1 (Saccharomyces cerevisiae (strain ATCC 204508 / S288c) (Baker's yeast)) (UniProt P32657). Briefly: ScCHD-1 Enzyme Inhibition Assay. Further: in the data most compounds retested in dose-response had high values. The conditions noted are these: 30 µM. It counts as functional.

The structures appear in SMILES notation. For some assays here: Entries with a potency or affinity are not part of this list.

Sequence of Chromo domain-containing protein 1 (Saccharomyces cerevisiae (strain ATCC 204508 / S288c) (Baker's yeast)) (P32657 whole entry, the tested form may be a part): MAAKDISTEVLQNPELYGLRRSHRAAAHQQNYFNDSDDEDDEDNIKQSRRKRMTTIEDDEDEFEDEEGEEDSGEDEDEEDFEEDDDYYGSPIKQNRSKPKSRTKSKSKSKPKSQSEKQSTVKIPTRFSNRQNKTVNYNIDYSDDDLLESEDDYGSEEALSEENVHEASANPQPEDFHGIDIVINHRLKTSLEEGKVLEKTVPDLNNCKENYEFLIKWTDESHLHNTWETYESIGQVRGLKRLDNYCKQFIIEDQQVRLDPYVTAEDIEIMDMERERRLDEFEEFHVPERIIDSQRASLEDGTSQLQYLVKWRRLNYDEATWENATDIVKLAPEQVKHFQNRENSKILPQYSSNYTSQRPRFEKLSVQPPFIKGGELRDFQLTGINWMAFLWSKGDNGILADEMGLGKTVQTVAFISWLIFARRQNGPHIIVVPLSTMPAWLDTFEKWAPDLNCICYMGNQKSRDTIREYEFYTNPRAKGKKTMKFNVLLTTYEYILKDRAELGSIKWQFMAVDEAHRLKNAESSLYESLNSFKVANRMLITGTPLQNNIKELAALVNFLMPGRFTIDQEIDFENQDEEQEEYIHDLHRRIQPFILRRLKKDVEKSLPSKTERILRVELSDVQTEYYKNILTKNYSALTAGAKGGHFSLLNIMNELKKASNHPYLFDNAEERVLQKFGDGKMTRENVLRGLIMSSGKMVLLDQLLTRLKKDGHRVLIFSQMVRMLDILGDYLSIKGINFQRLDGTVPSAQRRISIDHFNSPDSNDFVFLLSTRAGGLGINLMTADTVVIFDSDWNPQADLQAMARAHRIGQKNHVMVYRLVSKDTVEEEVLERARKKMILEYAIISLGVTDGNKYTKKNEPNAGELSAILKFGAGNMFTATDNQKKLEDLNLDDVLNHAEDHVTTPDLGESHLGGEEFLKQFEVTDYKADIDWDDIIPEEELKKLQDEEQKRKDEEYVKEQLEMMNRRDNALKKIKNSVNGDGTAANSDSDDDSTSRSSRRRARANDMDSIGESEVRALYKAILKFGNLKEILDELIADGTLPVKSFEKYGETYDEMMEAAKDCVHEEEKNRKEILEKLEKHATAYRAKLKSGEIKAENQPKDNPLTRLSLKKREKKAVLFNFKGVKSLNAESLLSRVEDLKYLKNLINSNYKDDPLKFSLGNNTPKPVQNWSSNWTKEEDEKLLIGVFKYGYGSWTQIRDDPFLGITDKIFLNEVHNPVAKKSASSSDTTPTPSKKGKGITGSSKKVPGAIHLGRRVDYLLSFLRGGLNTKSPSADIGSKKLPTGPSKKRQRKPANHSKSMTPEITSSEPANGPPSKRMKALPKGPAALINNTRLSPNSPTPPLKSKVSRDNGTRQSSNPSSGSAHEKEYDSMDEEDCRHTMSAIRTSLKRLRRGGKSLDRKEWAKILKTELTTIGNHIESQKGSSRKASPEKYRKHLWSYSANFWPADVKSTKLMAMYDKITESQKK
Sequence of Protein translocase subunit SecA (Escherichia coli (strain K12)) (P10408 whole entry): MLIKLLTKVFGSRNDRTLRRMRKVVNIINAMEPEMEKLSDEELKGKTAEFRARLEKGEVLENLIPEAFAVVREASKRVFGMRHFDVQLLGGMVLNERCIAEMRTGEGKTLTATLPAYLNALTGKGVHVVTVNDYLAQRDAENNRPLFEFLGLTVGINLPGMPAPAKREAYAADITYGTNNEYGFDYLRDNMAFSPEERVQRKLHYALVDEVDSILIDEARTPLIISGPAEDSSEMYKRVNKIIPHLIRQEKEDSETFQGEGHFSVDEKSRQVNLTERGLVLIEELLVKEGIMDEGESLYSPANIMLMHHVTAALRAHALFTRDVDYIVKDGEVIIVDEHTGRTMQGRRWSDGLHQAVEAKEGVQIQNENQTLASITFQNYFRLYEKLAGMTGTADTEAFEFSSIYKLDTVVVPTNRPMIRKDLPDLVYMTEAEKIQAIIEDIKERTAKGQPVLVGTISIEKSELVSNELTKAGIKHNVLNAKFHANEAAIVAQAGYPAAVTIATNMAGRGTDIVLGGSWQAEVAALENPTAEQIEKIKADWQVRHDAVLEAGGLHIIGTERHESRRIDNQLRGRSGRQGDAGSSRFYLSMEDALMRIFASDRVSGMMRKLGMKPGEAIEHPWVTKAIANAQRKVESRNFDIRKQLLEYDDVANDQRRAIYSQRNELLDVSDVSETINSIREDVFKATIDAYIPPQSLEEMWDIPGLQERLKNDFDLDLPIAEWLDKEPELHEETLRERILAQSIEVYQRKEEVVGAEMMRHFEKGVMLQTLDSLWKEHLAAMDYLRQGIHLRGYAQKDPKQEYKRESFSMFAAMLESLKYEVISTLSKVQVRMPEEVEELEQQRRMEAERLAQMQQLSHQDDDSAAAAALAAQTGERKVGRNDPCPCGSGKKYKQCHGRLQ
Sequence of Sialic acid-binding Ig-like lectin 9 (Homo sapiens) (Q9Y336 whole entry): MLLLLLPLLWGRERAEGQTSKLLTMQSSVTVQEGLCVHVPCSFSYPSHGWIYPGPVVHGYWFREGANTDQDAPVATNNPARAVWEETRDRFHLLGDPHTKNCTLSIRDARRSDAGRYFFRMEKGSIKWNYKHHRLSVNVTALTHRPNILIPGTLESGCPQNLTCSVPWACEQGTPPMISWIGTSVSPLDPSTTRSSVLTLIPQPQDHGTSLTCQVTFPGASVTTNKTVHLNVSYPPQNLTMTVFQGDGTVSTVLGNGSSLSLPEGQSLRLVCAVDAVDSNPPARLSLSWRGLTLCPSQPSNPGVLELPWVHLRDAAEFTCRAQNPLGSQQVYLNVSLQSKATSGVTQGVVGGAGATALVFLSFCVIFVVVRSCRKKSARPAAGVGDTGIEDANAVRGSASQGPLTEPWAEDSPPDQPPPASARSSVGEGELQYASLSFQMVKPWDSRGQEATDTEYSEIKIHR

Take `CCc1ccc(CN(CCCn2ccnc2)Cc2ccc(C)s2)o1`: the Percent Effect was -8.95% in [1]; 1.35% in experiment [2]; 1.91% in experiment [3]; 2.18% in experiment [4]; -0.79% in the experiment with Trypanosoma cruzi; -3.94% in [5]. In addition, the Percent Effect was 9.36% in experiment [6]; 38.5% in the experiment listed under Homo sapiens; 0% in experiment [7]; -6.49% in experiment [8]; -8.71% in [9].
For `CC(C)OCCN1CCC(N2CCN(C)C2=O)CC1`, the Percent Effect in experiment [1] was -8.32%; in experiment [2], 10.4%; in experiment [3], -1.47%; in experiment [4], 4.31%; in the experiment with Trypanosoma cruzi, 8.24%; in experiment [5] it was -6.05%. Further, the Percent Effect in experiment [6] was -1.18%; in the experiment filed under Homo sapiens, 6.82%; in experiment [7] it was 4.85%; in experiment [8], 14.6%; in experiment [9], -9.74%.
As for `Cc1cc(C)n(CC(=O)N2CCC(NS(=O)(=O)c3ccccc3)CC2)n1`, the Percent Effect in experiment [1] was -0.375%; in [2], 13.2%; in [3], 4.71%; in experiment [4], 6.53%; with Trypanosoma cruzi it was -1.32%; in [5], 0.383%. Moreover, the Percent Effect is 4.84% in experiment [6]; 15.1% in the experiment filed under Homo sapiens; 1.47% in experiment [7]; 7.32% in experiment [8]; -3.29% in experiment [9].
On to `COc1ccc(OC)c(NC(=O)c2nc3ccccc3n(C)c2=O)c1`, for which the Percent Effect is 1.79% in experiment [1]; -15.6% in experiment [2]; 3.42% in experiment [3]; -2.14% in experiment [4]; 0.888% in the experiment on Trypanosoma cruzi; 3.23% in experiment [5]. The Percent Effect in [6] was 9.22%; in the experiment filed under Homo sapiens it was 3.54%; in experiment [7], 1.06%; in [8] it was 14.1%; in experiment [9], -7.41%.
Take `Cc1nc(C)n(C2CCCN(C(=O)c3ccc(N(C)C)nn3)C2)n1` (stereo not given): the Percent Effect in [1] was -1.66%; in experiment [2], -5.2%; in experiment [3] it was 4.94%; in [4], -6.86%; in the experiment on Trypanosoma cruzi, 7.35%; in experiment [5] it was -0.632%. Also, the Percent Effect in [6] is 6.06%; in the experiment listed under Homo sapiens it was -42.5%; in [7] it was 2.86%; in [8], 0%; in experiment [9], -16.9%.
Regarding `CC(=O)Nc1nc(C2CCN(CC(N)=O)CC2)cs1`, the Percent Effect is -1.36% in experiment [1]; -6.76% in experiment [2]; 6.42% in [3]; 5.54% in experiment [4]; -4.35% in the experiment on Trypanosoma cruzi; 3.48% in experiment [5]. The Percent Effect in experiment [6] was -3.9%; in the experiment filed under Homo sapiens it was 5.69%; in experiment [7] it was 0%; in [8], -3.9%; in experiment [9], 11%.
Regarding `O=C([C@@H]1COC[C@H]2CN(C3CCOCC3)C[C@H]21)N1CCCCO1`, the Percent Effect is 0.287% in experiment [1]; 13.3% in [2]; -0.78% in experiment [3]; -8.11% in experiment [4]; 0.386% in the experiment on Trypanosoma cruzi; -46.4% in [5]. Besides, the Percent Effect is 6.67% in experiment [6]; 7.44% in the experiment filed under Homo sapiens; 2.08% in experiment [7]; 20% in experiment [8]; -6.62% in [9].
Consider `c1ncn(CC2CCCN(Cc3nc(C4CC4)no3)C2)n1` (stereo not given), for which the Percent Effect in [1] was -5.67%; in experiment [2], 10.1%; in experiment [3], -7.43%; in experiment [4] it was 8.58%; in the experiment on Trypanosoma cruzi, 8.59%; in experiment [5] it was -4.56%. Also, the Percent Effect is -3.36% in [6]; -5.79% in the experiment filed under Homo sapiens; 6.4% in experiment [7]; 13.9% in experiment [8]; -1.7% in [9].
On to `COCC1c2nnn(CC3CC3)c2CCN1C(=O)Cc1cccs1` (stereo not given), for which the Percent Effect in experiment [1] is 1.82%; in experiment [2], 2.7%; in [3], -8.03%; in experiment [4] it was 6.62%; in the experiment with Trypanosoma cruzi, 4.59%; in experiment [5] it was 13.7%. Also, the Percent Effect in experiment [6] is 17.2%; in the experiment filed under Homo sapiens it was 7.37%; in experiment [7], 4.3%; in [8] it was -58%; in [9], -3.81%.
Consider `c1ccc(-c2noc(CN3CCOC(Cn4cccn4)C3)n2)nc1` (stereo not given), for which the Percent Effect in experiment [1] was -0.328%; in [2], 0%; in [3], 4.78%; in experiment [4] it was 8.36%; in the experiment with Trypanosoma cruzi it was 0.188%; in [5] it was -1.53%. Besides, the Percent Effect was 3.51% in experiment [6]; 6.16% in the experiment filed under Homo sapiens; -0.49% in experiment [7]; -2.44% in experiment [8]; 4.99% in [9].
